95 compounds from PubChem BioAssay AID2314 (National Center for Advancing Translational Sciences (NCATS), 2010) can be followed below.

Structures are written as SMILES. The campaign covered roughly 300,000 compounds. About 37,000 (12%) were called active. The sample holds actives, similar compounds and a random draw of the others, so the mix is not that of the screen. Rule as the data show it: active = max response mostly above about 13% (no sharp cut-off); inactive = mostly below about 14%.

This experiment in a line: Cycloheximide Counterscreen for Small Molecule Inhibitors of Shiga Toxin. Also: read at 38.3 µM for the half of the compounds with a filed dose; 0% is about no effect. The conditions noted are these: cell reporter, cycloheximide protein synthesis inhibition counterscreen; stronger effect = higher value. On the technique in general: A counterscreen serves to expose hits that act by an unwanted route or on another target.
On to `Cc1cccc(N2CCN(C(=O)/C=C/c3ccco3)CC2)c1C`, for which the max response was 15.1% (active).
To `CN(C)c1nc(Nc2ccc(Cl)c(Cl)c2)nc(N(C)C)n1` belongs 1.57% (inactive); to `COc1nc(NC2CCCCC2)nc(N2CCCCCC2)n1`, 8.36% (inactive); to `COc1ccc(/C=C2\N=C3CCCN3C2=O)cc1`, 39.3% (active).
To `O=C(O)CSc1nnc(-c2ccc3c(c2)OCO3)n1-c1ccccc1` belongs 12.9% (inactive); to `CC(=O)[O][Sn]([c]1ccccc1)([c]1ccccc1)[c]1ccccc1`, -16.7% (inactive); to `O=C(c1cccc([N+](=O)[O-])c1)N1CCN(Cc2ccccc2)CC1`, -6.89% (inactive).
`Cn1c(CNC(=O)c2ccccc2F)nnc1SCc1ccc(F)cc1`: the max response was 6.96% (inactive).
On to `O=C1CCC(=O)N1c1ccc(NCCc2ccccc2F)c([N+](=O)[O-])c1`, for which the max response is 21.6% (active).
On to `Cc1[nH][nH]c(=O)c1C(c1ccc2c(c1)OCO2)c1c(C)[nH][nH]c1=O`, for which the max response was -0.172% (inactive).
As to `CCCC(C(=O)NC1CCCC1)N(C(=O)Cn1nnc(-c2ccc(C)o2)n1)c1cccc(O)c1` (stereo not given), the max response is -3.39% (inactive).
Consider `COc1cccc(NC(=O)NCCN2CCCCC2)c1`, for which the max response is 0.722% (inactive).
On to `O=C(COC(=O)CNC(=O)c1ccco1)Nc1ccc(F)cc1`, for which the max response is -3.97% (inactive).
To `NC(=O)C(Cc1ccccc1)NC(=O)C12CC3CC(CC(C3)C1)C2` (stereo not given) belongs 0.275% (inactive); to `CCCN1C(=O)C(Cc2nc3ccccc3c(=O)n2-c2ccccc2)c2cc(C)ccc21` (stereo not given), -6.23% (inactive); to `C=CCN1C(=O)NC(=O)/C(=C/c2ccc(OCC(=O)Nc3ccc(C)cc3)cc2)C1=O`, 14.5% (active).
The result for `Cc1cc(=O)oc2c3c(cc(OCC(=O)NCCC(=O)N[C@@H](C)C(=O)O)c12)OC(C)(C)CC3` reads -1.18% (inactive).
For `COc1ccc(C(=S)Nc2ccccc2)cc1`, the max response was 37.3% (active).
For `Cc1ccc2nc(C)c3c(c2c1)N(c1ccccc1)CC3`, the max response is -1.78% (inactive).
For `COc1cc(NC(=O)c2ccc(-c3csc(C)n3)cc2)c(OC)cc1Cl`, the max response is -4.02% (inactive).
As for `C=CCOC(=O)C1=C(C)NC(C)=C(C(=O)OCC=C)C1c1cccs1`, the max response was 63.9% (active).
To `O=S1(=O)C=C(SCCN2CCCC2)c2ccccc21` belongs 4.83% (inactive); to `O=C(N/N=C/c1ccc([N+](=O)[O-])o1)c1cn(-c2ccccc2)nc1-c1ccc(F)cc1`, 10.8% (inactive).
On to `Cc1oc2cc(Br)c(O)c(Br)c2c1C(=O)c1ccccc1`, for which the max response is 13.7% (inactive).
In the case of `COc1cc(OC)c(C(=O)NC2CC(C)(C)NC(C)(C)C2)cc1OC`, the max response was -1.33% (inactive).
Take `Cc1nn(C(C)C(=O)N2CCOCC2)c(=O)c2nn(-c3ccccc3)c(C)c12` (stereo not given): the max response is -8.4% (inactive).
As for `O=c1c(Cl)c(NC2CC2)cnn1-c1ccccc1`, the max response was 31.2% (active).
As to `CCOC(=O)c1c(NC(=O)CCCN2CCOCC2)sc2c1CC(C)(C)OC2`, the max response is 12.6% (inactive).
The result for `Cc1cc(C)c(NC(=O)CSc2nc3ccncc3[nH]2)c(C)c1` reads 8.2% (inactive).
As to `COc1ccc(NC(=O)CCN2CCCC2)c(OC)c1`, the max response was -1.44% (inactive).
Take `COc1ccc(Nc2nc(=O)[nH]nc2C)cc1`: the max response was -2.63% (inactive).
To `O=C(CSc1ccccc1)Nc1ccc(NC(=O)c2ccco2)cc1` belongs 16.6% (inactive); to `COC(CNC(=O)c1ccc2c(c1)ncn2-c1cc(C)cc(C)c1)OC`, -5.14% (inactive).
With `CCN(C(=O)C1CCCN(c2nc(-c3ccc(OC)cc3)no2)C1)c1ccc(OC)cc1` (stereo not given), the max response is -1.83% (inactive).
Regarding `CS(=O)(=O)N1CCCC(C(=O)Nc2ccccc2C(F)(F)F)C1` (stereo not given), the max response was 0.965% (inactive).
The result for `OC(c1ccc(Cl)cc1)C(CN1CCOCC1)c1ccccc1` (stereo not given) reads -2.76% (inactive); that for `COC(=O)[C@@H](Cc1ccccc1)NC(=O)NCCc1ccccc1`, 6.92% (inactive).
For the compound `CCn1ccnc1CN(C)Cc1nc(-c2ccc3c(c2)OCO3)no1`, the max response was 28.4% (active).
Turning to `CCOc1cc(/C=C2/N=C(c3ccc(C(C)(C)C)cc3)OC2=O)cc(Cl)c1OS(C)(=O)=O`, the max response is -4.6% (inactive).
On to `O=C(O)CCCCCCCCc1cn(CN2C(=O)c3ccccc3C2=O)nn1`, for which the max response was 1.15% (inactive).
As to `COc1cc(SC)ccc1C(=O)NCCOc1ccccc1Cl`, the max response is 57.7% (active).
To `COc1ccccc1C(=O)Nc1ccc(NC(=O)c2ccco2)c(C)c1` belongs 10.8% (inactive); to `Cn1c(=O)n(C)c2cc(S(=O)(=O)Nc3ccc(F)cc3)ccc21`, 1.27% (inactive).
Regarding `Cc1c(C(N)=O)sc2ncn(CCOc3ccccc3)c(=O)c12`, the max response is 17.6% (active).
With `Cc1cc(-n2cnc(-c3cn(C)nc3C)n2)no1`, the max response is 21.3% (active).
With `COc1ccc(-c2nn(-c3ccccc3)cc2C(=O)Nc2nc(CC(C)=O)ns2)cc1`, the max response is 9.17% (inactive).
Take `Cc1cc(C)cc(NC(=O)C2CCN(c3nc(C)cc(C)n3)CC2)c1`: the max response was -2.08% (inactive).
To `O=C(c1cccc(S(=O)(=O)Nc2ccccc2Cl)c1)N1CCN(C(=O)c2ccco2)CC1` belongs -0.249% (inactive).
The result for `COc1cccc(NC(=O)c2ccc(Cn3cc([N+](=O)[O-])cn3)o2)c1` reads 1.95% (inactive); that for `O=c1cc(C(F)(F)F)[nH]c(=O)n1C1CCCCC1`, 6.49% (inactive); that for `NC(=O)C1CCN(C(=O)COc2cccc3cccnc23)CC1`, -4.62% (inactive).
For `Cc1ccc(C(=O)N2CCCC2)c(F)c1F`, the max response was -2.63% (inactive).
To `CN(C)S(=O)(=O)Oc1ccccc1C(=O)Nc1ccccc1Cl` belongs -4.26% (inactive).
As for `NS(=O)(=O)c1ccc(NC(=O)COC(=O)c2ccc(Cl)nc2)cc1`, the max response is -4.06% (inactive).
To `NC1=NN(c2cccc(C(=O)O)c2)C(=O)C1` belongs 131% (active); to `CSc1ccc(/C=N\NC(=O)CC(=O)NC(C)C)cc1`, 1.43% (inactive).
For the compound `COc1ccc(NC(=O)/C(Cl)=C(/Cl)S(=O)Cc2ccc(C)cc2)cn1` (stereo not given), the max response is -12.1% (inactive).
As to `CC(C)(C)c1ccc(OC2=CS(=O)(=O)c3ccccc32)cc1`, the max response was 81.1% (active).
Regarding `O=C1c2ccccc2C(Nc2ccc3c(c2)OCCO3)N1Cc1ccco1` (stereo not given), the max response is 86.7% (active).
For `Cc1cc(Cl)c2oc(C(=O)NC(C)c3ccncn3)c(C)c2c1` (stereo not given), the max response is 6.71% (inactive).
As for `Cc1ccc(-c2nn(-c3ccccc3)cc2/C=C/C(=O)Nc2cccc(S(N)(=O)=O)c2)cc1`, the max response was 6.92% (inactive).
`CC(=O)Nc1ccc(N2C(=O)CC(Sc3nccc(C)n3)C2=O)cc1` (stereo not given): the max response is -0.348% (inactive).
With `CCc1ccccc1S(=O)(=O)Cc1ccc(C(=O)NCCc2ccccc2)o1`, the max response is 16% (inactive).
The result for `CC1Cc2ccccc2N1C(=O)c1cc2sccc2n1Cc1ccccc1` (stereo not given) reads 10.4% (inactive); that for `O=C(Cn1ncc2c3ccccc3n(Cc3ccccc3)c2c1=O)NCc1ccccn1`, -1.24% (inactive).
`COc1ccc2[nH]c(=O)c(C3c4cc(OC)c(OC)cc4CCN3C(=O)c3ccco3)cc2c1` (stereo not given): the max response was -3.91% (inactive).
As to `O=C(O)CS/C(=C\c1ccc(F)cc1)c1nc2ccccc2s1`, the max response was 37.2% (active).
For the compound `COc1cc(OC)cc(C(=O)NCCSCc2ccc(Cl)cc2)c1`, the max response was 11.2% (inactive).
The result for `COc1ccc(-c2[nH]ncc2CN(C)Cc2c(C)n[nH]c2C)c(OC)c1` reads -6.81% (inactive); that for `O=C(NCCCn1ccnc1)c1cc2c(s1)CCCC2`, -2.62% (inactive); that for `COc1ccc(/C=C(\C#N)C(=O)NCCCn2ccnc2)cc1`, -5.64% (inactive).
On to `CCCc1nnc(NC(=O)c2cc(OC)cc(OC)c2)s1`, for which the max response was 8.3% (inactive).
To `O=C(Nc1nc2ccc([N+](=O)[O-])cc2s1)c1ccc(S(=O)(=O)N2CCCc3ccccc32)cc1` belongs -2.29% (inactive); to `CCN(CC)CCCNC(=O)c1c(O)c2cc(F)cc3c2n(c1=O)C(C)CC3` (stereo not given), -7.23% (inactive).
As for `Cc1ccc(NC(=O)C(=O)NCc2ccc(/C=N/NC(=O)c3c(C)nc4cc(C)ccn34)o2)cc1`, the max response is 6.74% (inactive).
To `Cc1ccc(CN2CCCOCCS2(=O)=O)cc1` belongs 0.911% (inactive); to `Cc1ccc(N(Cc2ccccc2O)C(=O)c2ccccc2F)cc1`, -1.08% (inactive).
As for `CN(C(=O)c1cccc([N+](=O)[O-])c1)c1ccccc1C(=O)NCc1ccccc1`, the max response was -2.25% (inactive).
For `Cc1ccnc(NC(=O)c2ccoc2C)c1`, the max response is 35.7% (active).
Regarding `Cc1ccc(N(C(=O)c2ccc(S(=O)(=O)N(C)C)cc2)C2C=CS(=O)(=O)C2)cc1` (stereo not given), the max response is -2.02% (inactive).
As to `[O-][n+]1onc2c1CCc1[nH]c(-c3ccccc3)nc1-2`, the max response is -2.38% (inactive).
On to `COc1ccc(/C(C)=N/NC(=O)c2ccc3nc[nH]c3c2)cc1`, for which the max response was -2.63% (inactive).
Consider `CCOC(=O)c1c(C)[nH]c(C2=NNC(=NC(C)COC)SC2)c1C` (stereo not given), for which the max response was 42.6% (active).
In the case of `c1ccc(COc2ccccc2CNCc2cccnc2)cc1`, the max response was 2.03% (inactive).
Take `CCOc1ccc(C(C)=O)cc1CSc1nnc(-c2ccncc2)n1CCOC`: the max response is -6.17% (inactive).
The result for `O=C(NNS(=O)(=O)c1ccc(F)cc1)c1ccc([N+](=O)[O-])cc1Cl` reads -3.45% (inactive).
For the compound `CCCCN1C(=O)C(C)=C(C)C1OCCc1ccc(OC)c(OC)c1` (stereo not given), the max response was -1.75% (inactive).
In the case of `COC(=O)C1=CN(Cc2ccc(OC)c(OC)c2)C=C(C(=O)OC)C1c1cccs1`, the max response was 8.87% (inactive).
As to `CC(/C=N/NC(=O)c1ccncc1)=C\c1ccco1`, the max response is 10.3% (inactive).
On to `N/C(=N\OC(=O)c1cc(-c2ccccc2)nc2ccccc12)c1ccncc1`, for which the max response was -3.22% (inactive).
As to `O=C(CN1CCC(NC(=O)Nc2ccccc2)CC1)Nc1cccc([N+](=O)[O-])c1`, the max response is -2.36% (inactive).
In the case of `O=C(O)CCCC(=O)N1N=C(c2ccco2)CC1c1ccco1` (stereo not given), the max response was -3.77% (inactive).
To `Cc1noc(NS(=O)(=O)c2ccc(N/C=C/C(=O)c3ccccc3)cc2)c1C` belongs 38.5% (active).
As for `CC(C)C(=O)N1CC(=O)Nc2ccc(F)cc2C1c1ccc(F)cc1` (stereo not given), the max response was 0.988% (inactive).
In the case of `CCc1cccc(CC)c1NC(=O)COc1ccccc1C(=O)c1cc(C#N)c(=O)n(C2CCCCC2)c1`, the max response is 5.88% (inactive).
